Compounds without any hit were thinned out: in the full panel of roughly 83,000, 20% have a hit.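 Cells were grown in 96-well plates and exposed to the test compound at a single concentration for 48 hours; results are reported as percent growth, with values below 10 considered active.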 Unmarked numbers belong to inactive results. Activity calls are given as the source filed them.
What follows are compounds tested on NCI-H23 lung (assay: NCI-60 one-dose screen, 48 h (100 = growth as untreated, 0 = no growth, -100 = all killed)). Settings: 10 µM unless noted.

| SMILES | growth |
| --- | --- |
| COc1ccc(-c2cn(-c3cc(OC)c(OC)c(OC)c3)c(=O)n2C(C)=O)cc1 | 94.9% |
| O=C1NC(=O)c2c1c1c3ccccc3ccc1c1[nH]c3ccc(Br)cc3c21 | 2.08% (active) |
| O=C(Cn1c2c(c3ccccc31)CCCC2)Nc1ccc(-c2nc3ccccc3s2)cc1 | 94.5% |
| COc1ccc(C/C(C)=C(/c2ccc(OCCN3CCCCC3)cc2)c2ccc(OC(=O)NCc3ccccc3)cc2)cc1 | -84.6% (active) |
| CC(C)OC(=O)c1ccc2[nH]c(O)c(C(=Nc3ccc(N(C)C(=O)CN4CCN(C)CC4)cc3)c3ccccc3)c2c1 | -59.9% (active) |
| COc1cc(N2C(=O)[C@H](O)C2c2ccc(SC)cc2)cc(OC)c1OC (stereo not given in full) | 23% |
| CCCCOC(=O)OCc1cc(=O)c(O)co1 | 95.3% |
| COc1ccc(C2=Nc3c/c(=C\c4c(O)[nH]c5ccc(Cl)cc45)ccc3=N2)cc1 | 52.1% |
| O=C(Nc1cccc([N+](=O)[O-])c1)c1cc2ccccc2cc1O | -0.282% (active) |
| O=C(/C=C/c1cn(-c2ccccc2)nc1-c1ccc([N+](=O)[O-])cc1)c1ccc(Cl)cc1 | 48.4% |
| CC(C)CCC[C@@H](C)[C@H]1CC[C@H]2[C@@H]3CC=C4C[C@@H](C(C(=O)O)C(=O)O)CC[C@]4(C)[C@H]3CC[C@]12C | -48% (active) |
| CN(C)CCNC(=O)c1cccc(-c2cnc3ccc(-c4ccc5c(c4)OCO5)nn23)c1 | 69.2% |
| N#Cc1c(-c2ccc(Cl)cc2)nc(SCC(=O)NC2=NN=C(c3ccccc3)CS2)[nH]c1=O | 76.3% |
| Cc1ccc2c3c(c(=O)[nH]c2c1)C1(C(C#N)=C(N)O3)c2cc(Br)ccc2-c2ccc(Br)cc21 | 6.8% (active) |
| CCCCCCC1(C)NCCO1 (stereo not given) | 99.1% |
| COc1cc(CNS(=O)(=O)c2ccc(C)cc2)ccc1OCc1cn(-c2ccc(F)cc2)nn1 | 79.6% |
| Cc1cc(N)c2cc(NC(=O)/C=C\c3ccccc3Cl)ccc2n1 | -85.4% (active) |
| CCOC(=O)C(=Cc1cccc(Br)c1)C(=O)OCC | 17.7% |
| COc1cc(NC(C)CCCNC(C)C)c2ncccc2c1OC (stereo not given) | 89.5% |
| COc1ccc2cc(-c3ccc(NC(C)=O)c(=O)o3)ccc2c1 | 94.4% |

| SMILES | growth |
| --- | --- |
| COc1cc(CNS(=O)(=O)c2ccc(C)cc2)ccc1OCc1cn(-c2ccc(Br)cc2)nn1 | 103% |
| O=S(=O)(NCCNc1cc(-c2c(-c3cccc(O)c3)nc3sccn23)ccn1)c1ccc(C(F)(F)F)cc1 | 51.9% |
| COc1ccc(/C=N/C2=C(C#N)C(c3cccc(Cl)c3)c3c(ccc4ccccc34)O2)cc1 (stereo not given) | 53.5% |
| N#CC1C=CN(CC(N)=O)c2ccc3cccnc3c21 (stereo not given) | 94.7% |
| COc1ccc2c(c1)[n+]([O-])c(C(=O)/C=C/C=C(\Cl)c1cc(OC)c(OC)c(OC)c1)c(C)[n+]2[O-] | 79.7% |
| O=S(=O)(Nc1ccc(Cl)cc1)c1ccc(-c2cnc(C3CC3)o2)cc1 | 34.5% |
| Cc1nc2c(=O)[nH]c(SCC(=O)Nc3cccc(F)c3)nc2[nH]c1=O | 100% |
| Nc1nc2c([nH]1)c1[nH]c3ccccc3c1c1[nH]c3ccccc3c21 | 63.5% |
| O=C(Cn1cc(CN2CCCCCC2)nn1)Nc1ccc2c(ccn2Cc2ccccc2)c1 | 96.4% |
| O=C(Nc1cc(Cl)ccc1O)c1ccc(Nc2ccnc(C(F)(F)F)c2)cc1 | 9.34% (active) |
| COc1cccc(NC(=O)Cn2cc(CN3CCN(c4ccnc5cc(Cl)ccc45)CC3)nn2)c1 | 95% |
| CC(C)(C)n1cc(-c2ccnc(NCCNS(=O)(=O)c3cccc4ccccc34)c2)c(-c2cccc(F)c2)n1 | 0.565% (active) |
| C/C(Nc1ccc(Cl)c(Cl)c1)=C1\CCOC1=O | 93.3% |
| Cc1c(-c2nc3ccc(F)cc3c(=O)[nH]2)c2ccccc2n1C | 50.5% |
| CC(C)n1cnc2c(=S)nc[nH]c21 | 114% |
| Oc1c(Cl)cc(Cl)c2ccc(Cn3cc(-c4cc(C(F)(F)F)cc(C(F)(F)F)c4)nn3)nc12 | 77.3% |
| COC(=O)c1c2c(c[n+]([O-])c1C)C(=O)C(NCc1ccccc1)=CC2=O | -34.1% (active) |
| COc1ccc2[nH]cc(-c3nc(-c4cn(C)c5c(Cl)nccc45)cs3)c2c1 | 58.3% |
| Clc1ccc(CNc2c3ccccc3nc3ccccc23)cc1 | 53% |
| CCOC(=O)c1cc(-c2ccc([N+](=O)[O-])cc2)n(-c2ccc(C(=O)O)c(O)c2)c1C | 58.8% |

— PubChem BioAssay (NCI)
